Test results from PubChem BioAssay (NCI).
Values joined by “and” are separate entries in the source; they are usually repeats but may differ in a detail not shown here. Equal entries are not always repeated. Compounds without any hit were thinned out: in the full panel of roughly 79,000, 15% have a hit. Active and inactive are the calls of the source. No stated cut-off is given here; in the data, active means growth inhibition above about 70%; inactive means the rest.

How the values were obtained:
[1] = NCI Yeast Anticancer Drug Screen. Data for the rad50 strain (AID 155);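 further: 0% = growth of vehicle-only cultures of the same strain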; conditions: S. cerevisiae rad50 strain growth inhibition, hits give high values
How it was run: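 Genetically altered yeast (DNA repair pathway); compound treatment; growth inhibition vs vehicle ctrl.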

[2] = NCI Yeast Anticancer Drug Screen. Data for the mec2-1 strain (AID 157); conditions: S. cerevisiae mec2-1 strain, hits give high values
How it was run: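 Readout is yeast growth inhibition, normalised to vehicle-treated controls, in the mec2-1 strain exposed to compound.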

[3] = NCI Yeast Anticancer Drug Screen. Data for the sgs1 mgt1 strain (AID 161);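 further: 0% = growth of cultures given vehicle only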; conditions: S. cerevisiae sgs1 mgt1 strain, hits give high values
How it was run: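 Growth of a repair-deficient yeast mutant was monitored after compound treatment and expressed as inhibition relative to vehicle-treated cultures.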

[4] = NCI Yeast Anticancer Drug Screen. Data for the cln2 rad14 strain (AID 165);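 further: 0% = growth equal to vehicle treated cultures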; conditions: S. cerevisiae cln2 rad14 strain, hits give high values
How it was run: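 Relative to vehicle controls, growth inhibition of compound-treated cln2 rad14 yeast was recorded.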

[5] = NCI Yeast Anticancer Drug Screen. Data for the bub3 strain (AID 167); conditions: S. cerevisiae bub3 mutant strain, hits give high values
How it was run: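 Yeast carrying a defined mutation is treated with each compound, and growth is compared with that of vehicle-exposed cells to give inhibition.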

[6] = NCI Yeast Anticancer Drug Screen. Data for the mlh1 rad18 strain (AID 175); conditions: S. cerevisiae mlh1 rad18 strain growth inhibition, hits give high values
How it was run: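 Test agents were incubated with a yeast strain of defined genotype (DNA damage repair defect). Inhibition of growth was derived by comparison with vehicle-exposed cultures.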

[7] = at 5.0 µM (retest, dose inferred, filed as 0.5)
[8] = at 50.0 µM (retest, dose inferred, filed as 5.0)

Measured: growth inhibition

CC(C)C1=CC23CCC4C(C)(C(=O)O)CCCC4(C)C2CC1OO3 (centres undefined)
inactive: [1]; [7] 37% | [2]; [7] 10% | [3]; [7] 17% | [4]; [7] 1% | [5]; [7] -3% | [6]; [7] 27%
active: [1]; [8] 91% | [1]; at 50.0 µM 98.2% and 98.8% | [2]; [8] 94% | [2]; at 50.0 µM 93.1% and 98.8% | [3]; [8] 84% | [3]; at 50.0 µM 98.2% and 98.9% | [4]; [8] 78% | [4]; at 50.0 µM 97% and 90.4% | [5]; [8] 80% | [5]; at 50.0 µM 98% and 99.5% | [6]; [8] 89% | [6]; at 50.0 µM 98.5% and 95.2%

O=[N+]([O-])c1csc([N+](=O)[O-])c1
active: [1]; [7] 99% | [1]; [8] 99% | [1]; at 50.0 µM 99.3% | [2]; [7] 97% | [2]; [8] 99% | [2]; at 50.0 µM 99.7% | [3]; [7] 95% | [3]; [8] 99% | [3]; at 50.0 µM 99.5% | [4]; [7] 75% | [4]; [8] 99% | [4]; at 50.0 µM 98.8% | [5]; [7] 89% | [5]; [8] 99% | [5]; at 50.0 µM 99.2% | [6]; [7] 99% | [6]; [8] 99% | [6]; at 50.0 µM 99.3%

FC1(F)C(Cl)=[C]([Hg][C]2=C(Cl)C(F)(F)C(F)(F)C(F)(F)C2(F)F)C(F)(F)C(F)(F)C1(F)F
active: [1]; [8] 98% | [1]; at 50.0 µM 98.6% | [2]; [8] 99% | [3]; [8] 99% | [3]; at 50.0 µM 99.7% | [4]; [8] 99% | [5]; [8] 99% | [5]; at 50.0 µM 75% | [6]; [8] 99%
inactive: [1]; [7] 45% | [2]; [7] 66% | [2]; at 50.0 µM 51.1% | [3]; [7] 58% | [4]; [7] 57% | [4]; at 50.0 µM 19.9% | [5]; [7] 69% | [6]; [7] 57% | [6]; at 50.0 µM 50.6%

CC(=O)[O-].[Zn].c1ccc(/C(=N\Nc2ccccn2)c2ccccn2)cc1
inactive: [1]; [7] 29% | [1]; [8] 66% | [1]; at 50.0 µM 41.9% | [2]; [7] 37% | [2]; [8] 61% | [2]; at 50.0 µM 9.8% | [3]; [7] 38% | [3]; at 50.0 µM 23.8% | [4]; [7] 26% | [4]; at 50.0 µM 13.8% | [5]; [7] 44% | [5]; at 50.0 µM 34.6% | [6]; [7] 36% | [6]; [8] 68% | [6]; at 50.0 µM 41.1%
active: [3]; [8] 83% | [4]; [8] 78% | [5]; [8] 86%

COc1cc(C=Nc2cc(Br)c(OC)c(Br)c2)ccc1N(CCCl)CCCl
active: [1]; [8] 73% | [1]; at 50.0 µM 84.5% | [2]; [8] 79% | [3]; at 50.0 µM 76.2% | [6]; [8] 95% | [6]; at 50.0 µM 83.2%
inactive: [1]; [7] 1% | [2]; [7] -12% | [2]; at 50.0 µM 31.4% | [3]; [7] -1% | [3]; [8] 45% | [4]; [7] 1% | [4]; [8] 46% | [4]; at 50.0 µM 55.7% | [5]; [7] -8% | [5]; [8] -3% | [5]; at 50.0 µM -1.45% | [6]; [7] 54%

N#CC(Nc1c(N)nc(-c2ccccc2)nc1N)c1ccc(N(CCCl)CCCl)cc1 (centres undefined)
inactive: [1]; [7] 4% | [1]; [8] 45% | [1]; at 50.0 µM 57.5% | [2]; [7] -18% | [2]; [8] 26% | [2]; at 50.0 µM 66% | [3]; [7] 2% | [3]; [8] 43% | [3]; at 50.0 µM 59.8% | [4]; [7] -10% | [4]; [8] 9% | [4]; at 50.0 µM 53.1% | [5]; [7] -4% | [5]; [8] -4% | [5]; at 50.0 µM 0.75% | [6]; [7] 27% | [6]; at 50.0 µM 55.6%
active: [6]; [8] 90%

Cc1cc(NCc2ccccc2)c2ccccc2[n+]1CCCCCCCCCC[n+]1c(C)cc(NCc2ccccc2)c2ccccc21
active: [1]; [7] 99% | [1]; [8] 99% | [1]; at 50.0 µM 90.8% | [2]; [7] 100% | [2]; [8] 99% | [2]; at 50.0 µM 92.2% | [3]; [7] 99% | [3]; [8] 99% | [3]; at 50.0 µM 92% | [4]; [7] 98% | [4]; [8] 99% | [4]; at 50.0 µM 91.1% | [5]; [7] 99% | [5]; [8] 99% | [5]; at 50.0 µM 89.1% | [6]; [7] 97% | [6]; [8] 98% | [6]; at 50.0 µM 86.2%

O=[As]c1ccc([N+](=O)[O-])cc1 (centres undefined)
inactive: [3]; [7] 39% | [4]; [7] 58%
active: [1]; [7] 80% | [1]; [8] 100% | [1]; at 50.0 µM 99.6% | [2]; [7] 89% | [2]; [8] 100% | [2]; at 50.0 µM 99.7% | [3]; [8] 99% | [3]; at 50.0 µM 99.7% | [4]; [8] 98% | [4]; at 50.0 µM 98.9% | [5]; [7] 99% | [5]; [8] 100% | [5]; at 50.0 µM 99.3% | [6]; [7] 89% | [6]; [8] 99% | [6]; at 50.0 µM 99.5%
